From PubChem BioAssay
PAX8 reporter: inhibitors of PAX8 transcriptional activity in RMG-I cells. RMG-I TPO-luciferase reporter, SteadyGlo, 24 h. inhibition, % at 12.6 µM. 360,000 tested, 1.2% active;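 active = mean replicate inhibition at least 60% with every replicate also reaching 60%; inconclusive = only one of the two criteria is met; inactive = mean below 60% and not all replicates reaching 60%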;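 also: luciferase light reporting Pax8 driven TPO promoter activity; plate controls were median of neutral control wells for no effect and mitoxantrone controls for full effect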
LMP1 NFkB inh: reduces LMP1-driven NF-kappaB luciferase signal. LMP1-induced NF-kappaB luciferase reporter cells, luminescence. inhibition, % at 12.5 µM. 350,000 tested, 0.69% active; in the data active = inhibition above about 41%; inconclusive = no clear call, values can overlap the other calls;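 also: 0% = neutral control wells and 100% = reference inhibitor control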
HIF-2a inh: blocks HIF-2a reporter activity | inhibition, % at 18.8 µM | 786-0 RCC cells HIF-2a reporter, luciferase luminescence, overnight | 360,000 tested, 0.72% active;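 active = inhibition of the luminescence signal of 40% or more relative to plate controls, in a single-dose primary screen at 18.75 µM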
Peg3 prom inh: Peg3 promoter activity inhibition. HeLa PEG-Prom luciferase reporter, luminescence, overnight. inhibition, % at 20 µM. 360,000 tested, 1.7% active. AID 588405;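 active = inhibition of at least 50% at 20 µM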
Shn3 3UTR inh: inhibitors of Schnurri-3 3'UTR reporter in osteoblasts. AID 588674. inhibition, % at 12.5 µM. Clone20 osteoblast Shn3 3'UTR firefly luciferase, 24 h. 360,000 tested, 0.52% active;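 active = mean inhibition of at least 75% with every replicate also reaching 75%; inconclusive = mean inhibition at least 75% but some replicate below; inactive = mean inhibition below 75%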;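 also: 0% = median of neutral control wells and 100% = pilot-screen positive control compound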
MITF TRPM1 inh: reduces MITF-dependent TRPM1 promoter luciferase signal. SK-MEL-5 TRPM1 promoter luciferase, 24 h. 330,000 tested, 0.83% active. inhibition, % at 12.5 µM;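 active = mean inhibition across replicates of 60% or more, whatever share of single replicates reaches that level; inconclusive = some that reach 60%, reason not given; inactive = mean inhibition across replicates below 60%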
Mdm2 MdmX conf: confirmation of inhibitors of human Mdm2/MdmX interaction, set 2; 740 tested, 99% active; shares compounds with HIF-2a inh; inhibition, % at 8 µM; SaOS-2 split-luciferase Mdm2/MdmX complementation, luminescence; AID 504601;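 active = mean inhibition of the luminescence signal across two replicates at or above 26 percent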
Target sequence (O15151 whole entry, looked up): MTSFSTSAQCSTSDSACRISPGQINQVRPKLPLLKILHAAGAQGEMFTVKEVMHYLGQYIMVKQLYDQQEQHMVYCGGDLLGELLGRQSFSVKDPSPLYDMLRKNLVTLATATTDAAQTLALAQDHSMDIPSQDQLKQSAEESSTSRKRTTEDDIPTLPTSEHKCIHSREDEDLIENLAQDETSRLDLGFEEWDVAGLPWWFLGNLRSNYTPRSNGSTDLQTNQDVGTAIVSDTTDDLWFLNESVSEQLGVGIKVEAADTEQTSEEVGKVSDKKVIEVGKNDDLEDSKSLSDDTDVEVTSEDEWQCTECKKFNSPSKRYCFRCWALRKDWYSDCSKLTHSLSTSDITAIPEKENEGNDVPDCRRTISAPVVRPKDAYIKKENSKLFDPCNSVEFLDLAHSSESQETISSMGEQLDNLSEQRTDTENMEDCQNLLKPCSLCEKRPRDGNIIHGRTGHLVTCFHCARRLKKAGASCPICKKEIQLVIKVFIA
Target sequence (Q00987 whole entry, looked up): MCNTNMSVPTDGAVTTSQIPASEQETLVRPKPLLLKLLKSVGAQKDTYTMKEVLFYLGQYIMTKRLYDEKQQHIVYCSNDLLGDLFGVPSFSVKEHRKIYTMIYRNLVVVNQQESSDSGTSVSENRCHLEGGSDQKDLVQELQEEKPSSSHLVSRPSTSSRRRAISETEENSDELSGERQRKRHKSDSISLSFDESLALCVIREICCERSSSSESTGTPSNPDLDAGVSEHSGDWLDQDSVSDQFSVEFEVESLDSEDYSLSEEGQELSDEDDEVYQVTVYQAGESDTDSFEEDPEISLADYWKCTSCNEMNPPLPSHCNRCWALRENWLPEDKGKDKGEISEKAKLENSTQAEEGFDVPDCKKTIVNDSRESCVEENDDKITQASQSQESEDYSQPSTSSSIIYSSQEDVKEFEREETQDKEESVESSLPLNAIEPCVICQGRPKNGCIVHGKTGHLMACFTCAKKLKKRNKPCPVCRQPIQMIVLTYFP
HIF-2a conf: confirmation of HIF-2a inhibitors. shares compounds with HIF-2a inh. 1,800 tested, 56% active. 786-0 RCC cells, HIF-2a luciferase reporter luminescence, overnight. AID 651580. inhibition, % at 18.8 µM;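 active = mean inhibition across four replicates of at least 40 percent at the single tested concentration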
HIF-1a cs: inhibits HIF-1a reporter, a counter-screen for HIF-2a inhibitors; 1,800 tested, 72% active; shares compounds with HIF-2a inh; inhibition, % at 18.8 µM; MiaPaCa-2 HIF-1a luciferase reporter, desferoxamine, overnight;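 active = mean inhibition of the reporter signal across four replicates at the single tested dose of 50% or more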
Active calls of the source: *; ? = inconclusive; . = no result given. In the library only some 2.8% were active in any assay of this set; here they are far more common.

SMILES	PAX8 reporter	LMP1 NFkB inh	HIF-2a inh	Peg3 prom inh	Shn3 3UTR inh	MITF TRPM1 inh	HIF-2a conf	HIF-1a cs	others
Nc1ccc(-c2cc3ccccc3oc2=O)cc1	9	58*	88*	38	77	94*	98*	84*
CC(C)(C)n1nc(-c2ccc(F)cc2)c2c(N)ncnc21	.	?	43*	47	47	-24	45*	22
C[C@@H]1CCCCO[C@H](CN(C)C(=O)Cc2ccccc2)[C@H](C)CN([C@@H](C)CO)C(=O)c2cc(NS(=O)(=O)c3ccccc3)ccc2O1	9	.	.	.	.	.	.	.
COc1cccc2c1C(CO)N1C(C#N)C3CC(C(=O)O)C(C1C2)N3C (stereo not given)	.	89*	42*	108*	-94	67*	8	106*	Mdm2 MdmX conf=103*
CO[C@@H]1CN(C)C(=O)c2ccc(NC(=O)NC(C)C)cc2OC[C@H](C)NC[C@@H]1C	-9	.	.	.	.	.	.	.
COC(=O)c1ccc2c(c1)C(C)(C)C(/C=C/c1ccccc1O)=[N+]2C	.	-22	96*	105*	97*	105*	99*	105*	Mdm2 MdmX conf=103*
COc1ccc(OCCN2CCN(C(=O)c3ccc(OC)cc3)CC2)cc1	17	14	8	5	13	-4	.	.
COC(=O)C[C@H]1CC[C@@H]2[C@H](COc3ccc(NC(=O)Nc4ccccc4C)cc3C(=O)N2C)O1	3	.	.	.	.	.	.	.
COCC(=O)NC[C@@H]1[C@H](c2ccccc2)[C@@H](CO)N1C(C)=O	7	.	.	.	.	.	.	.
C[C@@H]1CN([C@H](C)CO)S(=O)(=O)c2ccc(Br)cc2O[C@@H]1CN(C)Cc1ccc(-c2ccccc2)cc1	-12	-22	-6	28	24	.	.	.
CO[C@@H]1CN(C)C(=O)c2ccc(NC(=O)c3ccccn3)cc2OC[C@@H](C)N(CCC(F)(F)F)C[C@H]1C	7	.	.	.	.	.	.	.
C[C@@H](O)C#Cc1ccc([C@H]2[C@H](CO)N3CCCCN(CC4CCOCC4)C[C@@H]23)cc1	-20	.	.	.	.	.	.	.
C[C@H](CO)N1C[C@H](C)[C@H](CN(C)C(=O)NC2CCCCC2)OCCCC[C@H](C)Oc2ccc(NS(C)(=O)=O)cc2C1=O	-13	.	.	.	.	.	.	.
Oc1ccc(NCc2cccs2)cc1	3	0	57*	6	-10	-3	26	78*
Cc1ccc(C(C)C)c(OCc2ccc(C(=O)N/N=C/c3ccc(C(=O)O)cc3)cc2)c1	-50	-3	67*	-83	8	-4	81*	-13
COc1ccc(-c2cnc3c(NC=O)cc(-c4ccc(C(=O)N5CCOCC5)cc4)cn23)cc1OC	22	.	41*	35	-2	.	45*	69*
COc1ccc(NC(=O)N(C)C[C@H]2Oc3cc(-c4cccc(C(=O)N(C)C)c4)ccc3S(=O)(=O)N([C@@H](C)CO)C[C@@H]2C)cc1	-21	.	.	.	.	.	.	.
C[C@@H]1CN([C@H](C)CO)C(=O)CCCn2cc(nn2)CO[C@@H]1CN(C)C(=O)Nc1ccc(C(C)(C)C)cc1	-8	.	.	.	.	.	.	.
C[C@@H]1CCCCO[C@@H](CN(C)S(=O)(=O)c2ccc(Cl)cc2)[C@@H](C)CN([C@H](C)CO)C(=O)c2cc(NC(=O)Nc3ccccc3)ccc2O1	2	.	.	.	.	.	.	.
CC(C)N1CCc2c(sc(NC(=O)c3ccc([N+](=O)[O-])o3)c2C(N)=O)C1	96*	2	90*	104*	-62	94*	79*	103*
Cc1ccc(NC(=O)CCN2CCCCC2)cc1	10	26	61*	34	25	5	55*	73*
Cc1c(CC(=O)NCCCC(=O)O)c(=O)oc2cc3c(cc12)CCC(C)(C)O3	25	11	61*	25	19	51	81*	86*
Cc1[nH]c2ccccc2c1C(=O)CN1C(=O)NC2(CC(C)CC(C)(C)C2)C1=O (stereo not given)	.	1	45*	43	29	2	28	62*
CCOC(=O)c1sc(NC(=O)c2cc(-c3ccc(C)cc3)nc3ccccc23)c(C#N)c1C	.	5	-8	2	13	26	.	.	Mdm2 MdmX conf=97*
Cc1ccc(N2Cc3ccccc3C2=S)cc1	-173	-26	84*	-270	-61	-67	-218	-74
SMILES	PAX8 reporter	LMP1 NFkB inh	HIF-2a inh	Peg3 prom inh	Shn3 3UTR inh	MITF TRPM1 inh	HIF-2a conf	HIF-1a cs	others
Cc1nc2cc(-c3ccccc3)nn2c(C)c1CCC(=O)NCc1ccco1	-13	3	69*	-59	12	32	79*	37
CC(c1ccccc1)N1C(=O)c2cccnc2C1=O (stereo not given)	18	2	19	7	-3	-2	.	.
Cc1ccccc1N(C(=O)c1snc(C(N)=O)c1N)C(C(=O)NC1CCCCC1)c1ccc(O)cc1 (stereo not given)	36	41*	42*	44	31	-5	36	86*
Cn1c(Sc2ccc(Br)cc2)c(C=O)c2ccccc21	.	10	30	37	20	11	.	.	Mdm2 MdmX conf=87*
CCN(C[C@@H]1[C@@H](c2ccccc2)[C@@H](CO)N1S(C)(=O)=O)C(=O)C1CC1	8	.	.	.	.	.	.	.
COc1ccc2c3c([nH]c2c1)[C@@H](CO)N(S(=O)(=O)c1cn(C)cn1)CC31CCN(CC2CC2)CC1	-30	.	.	.	.	.	.	.
C[C@H]1CCCCO[C@@H](CN(C)C(=O)Nc2ccccc2)[C@@H](C)CN([C@@H](C)CO)C(=O)c2cc(NS(=O)(=O)c3cccs3)ccc2O1	-22	.	.	.	.	.	.	.
CC(C)NC(=O)Nc1ccc2c(c1)C(=O)N([C@@H](C)CO)C[C@H](C)[C@H](CN(C)Cc1ccc(Cl)c(Cl)c1)O2	-9	.	.	.	.	.	.	.
COc1ccccc1C#Cc1ccc([C@H]2[C@@H](C#N)N(C(=O)C3CC3)[C@@H]2CO)cc1	-23	.	.	.	.	.	.	.
CCCCOc1ccc(C(=O)C(CN2CCOCC2)c2ccccc2)cc1 (stereo not given)	.	-96	87*	97*	-13	33	25	105*
COc1ccc2cc1Oc1ccc(cc1)C[C@H]1c3cc(c(OC)cc3CCN1C)Oc1c(OC)c(OC)cc3c1[C@H](C2)N(C)CC3	39	-12	11	93*	38	95*	.	.	Mdm2 MdmX conf=102*
CCCCCCCCNS(=O)(=O)CCNCc1ccccc1	-2	0	14	7	-10	-7	.	.
COC(=O)C[C@H]1CC[C@H](NC(=O)Nc2ccc(C(F)(F)F)cc2)[C@@H](CO)O1	8	.	.	.	.	.	.	.
Cc1cc(=O)[nH]c(N=N/C(=N/Nc2ccccc2C)c2ccccc2)n1	.	50*	-28	22	20	41	.	.	Mdm2 MdmX conf=84*
